Measured values published in PubChem BioAssay AID504447 (The Scripps Research Institute Molecular Screening Center, 2011).
Measured potencies and affinities stand elsewhere. Active and inactive are the calls of the source. How the calls were made is not given here.

target: Peroxisome proliferator-activated receptor gamma (Homo sapiens) (UniProt P37231); experiment: PPARg partial agonists, dose response, cell-based, luminescence, assay provider (AID 504447); settings: cell-based PPARg reporter, luciferase luminescence, partial agonism; series mostly up to 5 µM
Sequence (P37231 whole entry, looked up): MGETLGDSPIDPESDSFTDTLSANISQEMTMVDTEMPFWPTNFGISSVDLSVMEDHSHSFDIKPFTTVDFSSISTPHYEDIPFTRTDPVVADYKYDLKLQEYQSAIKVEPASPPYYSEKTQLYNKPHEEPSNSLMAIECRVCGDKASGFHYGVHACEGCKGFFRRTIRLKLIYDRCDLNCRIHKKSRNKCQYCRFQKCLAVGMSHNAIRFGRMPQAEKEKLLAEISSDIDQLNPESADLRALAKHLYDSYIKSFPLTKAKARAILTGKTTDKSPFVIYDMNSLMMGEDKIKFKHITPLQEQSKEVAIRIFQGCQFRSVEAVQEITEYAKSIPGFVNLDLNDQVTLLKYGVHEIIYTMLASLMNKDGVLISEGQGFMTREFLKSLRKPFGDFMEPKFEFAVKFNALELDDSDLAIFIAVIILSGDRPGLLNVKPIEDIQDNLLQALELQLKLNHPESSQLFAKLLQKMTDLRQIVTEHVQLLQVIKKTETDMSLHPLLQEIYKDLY

outcome, inactive:
COc1ccc(CNC(=O)Cn2c(=O)n(CCC(=O)N3CCCCC3)c(=O)c3sccc32)cc1
Cc1ccc2nc(N3C(=O)C(O)=C(C(=O)c4ccco4)C3c3ccc(O)cc3)sc2c1 (configuration not stated)
O=C(O)COc1ccccc1/C=C1\SC(=S)N(NC(=O)c2ccccc2O)C1=O
O=C(Nc1c(C(=O)Nc2ccc3c(c2)OCCO3)cnn1-c1ccccc1Cl)c1ccco1
CC(C)OC(=O)CCN1C(=O)/C(=C/c2ccccc2)SC1=S
O=C(COc1coc(CN2CCc3ccccc3C2)cc1=O)Nc1ccc(F)cc1F
O=C(NC(Cc1ccccc1)C(=O)N1CCN(c2ccccc2O)CC1)c1ccccc1 (configuration not stated)
